Most compounds without a hit are left out; they make up all but 15% or so of the library.
Pf growth 96h: P. falciparum growth inhibition at 96 hours; P. falciparum luciferase reporter growth, 96 h; Potency, µM (top dose mostly 28.7 µM), actives largely listed as inhibitors; hit rate 6.9% among 320,000
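Luminescence readout: decreased luciferase signal marks inhibited growth of reporter-expressing P. falciparum in infected red cells (2% hematocrit, 0.05% parasitemia final), exposed to compound two generations (96 h, 37 C, 5% CO2).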
Pf growth 48h: inhibits P. falciparum growth in the first generation, 48 h; P. falciparum luciferase growth in erythrocytes, 48 h; Potency, µM (highest dose often 28.7 µM), hits mostly inhibitors; hit rate 5.9% among 310,000; AID 504832
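Luciferase-expressing P. falciparum in infected erythrocytes (2% hematocrit, 0.1% parasitemia final) in RPMI 1640/0.5% Albumax were exposed to compound for 48 hours at 37 C, 5% CO2; growth read as luminescence.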
HCV inhibitor: inhibitors of hepatitis C virus infection | Huh7.5.1 HCVcc-Cre infection, luciferase reporter, 44 h | Potency, µM (titrated, usually from 41.8 µM), usual class: inhibitors | hit rate 3.4% among 340,000 | AID 651820
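HCVcc-Cre virus at an moi near 0.5 was added right after compound to cells cultured 4 h from seeding (1,000 cells/well). Luciferase activity was determined 44 h later, 15 min after substrate addition at RT.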
Sm TGR inh: inhibitors of Schistosoma mansoni thioredoxin glutathione reductase. Q962Y6. purified TGR, DTNB reduction, TNB absorbance 405 nm. Potency, µM (doses to about 114 µM), actives largely listed as inhibitors. hit rate 3% among 360,000. AID 485364; further: nearly all actives have a fitted effect of over 60% in size
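Kinetic colorimetric format: TGR-catalysed, NADPH-driven DTNB reduction monitored via TNB absorbance. Enzyme dispensed at 20 nM; compound exposure 15 min at room temperature before reaction start.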
SARS PLP yeast: inhibitors of SARS-CoV papain-like protease in yeast; S. cerevisiae expressing SARS-CoV PLpro, growth rescue; Potency, µM (series often up to 32.9 µM), most hits filed as activators; hit rate 0.19% among 330,000; AID 485353; calls by dose curve; further: nearly all actives have a fitted effect of over 55% in size
HCMV inh: human cytomegalovirus inhibition | HFF cells, HCMV-luciferase reporter, 72 h; hits give low values | activity change, negative = inhibition, % at 57.5 µM | hit rate 4.5% among 410,000 | AID 1259415; in the data active means activity change below about -60%; inconclusive means no clear call, values can overlap the other calls; inactive means above about -39%
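Compounds were evaluated in HFFs infected with an HCMV luciferase reporter virus (MOI 1 PFU/cell). Luciferase in lysates collected 72 h post infection served as the replication measure.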
Numbers stand for hits; . = inactive; ? = inconclusive; / = no result given; ! = not active in a repeat; [ ] = another dose, or the depositor's remark. Unless noted, the call rests on the fitted dose curve; in most records, active means well fitted curve in the direction sought with a large enough effect; inconclusive means small, poorly fitted or top-dose-only effect, or another doubt; inactive means no such curve, though single readings can be large; an effect the other way counts as inactive or inconclusive.

SMILES	Pf growth 96h	Pf growth 48h	HCV inhibitor	Sm TGR inh	SARS PLP yeast	HCMV inh
CCOC(=O)N1CCN(Cc2ccc(O)c3ncccc23)CC1	.	?	4.47µM	0.282µM	.	.
COc1cc(-c2coc3c(C(=O)NCc4ccc(C(F)(F)F)cc4)cccc23)ccc1O	/	/	/	/	/	.
CN(C(=O)CSc1nc2[nH]ncc2c(=O)[nH]1)c1ccccc1	.	.	.[8.37 µM]	.	.	.
CN(C(=O)Nc1ccccc1)C1CCS(=O)(=O)C1 (stereo not given)	2.3µM	.	.	.	.	.
CCCc1nc(SCC(=O)Nc2cc(C)on2)c2ccccc2n1	2.08µM	.	?	.	.	.
C/C(=N\NC(=O)c1nnn(-c2nonc2N)c1CN(C)c1ccccc1)c1cccnc1	.	.	.	.	.	.
CCn1cc(C(=O)N(C)c2cc(C)ccc2C)c2cc(OC)c(OC)cc2c1=O	/	/	/	.	/	.
CCOc1ccc2oc(C(=O)N(CCOC)c3c(N)n(CC(C)C)c(=O)[nH]c3=O)c(C)c2c1	.	?	.	.	.	.
CCCC(=O)NC(Nc1c(C)n(C)n(-c2ccccc2)c1=O)C(Cl)(Cl)Cl (stereo not given)	.	.	.	/	.	.
O=C(Nc1nnc(S(=O)(=O)N2CCN(c3ccc(F)cc3)CC2)s1)c1ccco1	.	.	.	?	.	.
COc1ccc(/C=C(\C#N)C(=O)OCC(=O)Nc2ccc(C(C)(C)C)cc2)cc1	.	.	.	.	.	.
c1ccc(Cc2nnc(Sc3ccccc3)c3ccccc23)cc1	?	.	?	.	.	-88
Cc1cccc(CC(Cc2nc3ccccc3[nH]2)c2nc3ccccc3[nH]2)c1 (stereo not given)	.	?	?	.	.	-82.6
CCOC(=O)[C@]12Cc3cc(C)ccc3[C@H]1N(Cc1ccccc1)C(=O)c1cc(OC)ccc12	/	/	/	/	/	.
O=C(COc1ccc(Cl)cc1Cl)N(c1ccccn1)C1CCCCC1	.	?	.	.	.	.
O=S(=O)(c1ccccc1)N1CCC(c2ccncc2)CC1	/	/	/	.	/	.
Cc1ccccc1S(=O)(=O)Cc1ccc(C(=O)N2CCN(c3cccc(C)c3C)CC2)o1	/	?	5.01µM	.	.	.
COc1ccc(C(=O)NCCc2ccc(Cl)cc2)cc1S(=O)(=O)N1CCCCC1C (stereo not given)	?	?	8.9µM	.	.	?
COc1ccc(NC(=O)c2nc3nc(C)cc(C(F)F)n3n2)c(C)c1	/	/	/	.	/	.
Cn1c(=O)c2sccc2n(Cc2cccc(Br)c2)c1=O	?	.	11.2µM	.	.	.
O=c1[nH]c(C2CCN(S(=O)(=O)c3ccc4c(c3)OCCO4)CC2)nc2c1nnn2Cc1c(F)cccc1Cl	.	.	.	.	.	-75
Cc1cc(NC(=O)c2cccc(Br)c2)n[nH]1	.	.	.	.	.	.
COc1ccc(C=O)cc1CN1C(=O)c2ccccc2C1=O	0.15µM	?	.	.	.	.
Cc1ccc(C(=O)NCN2CCN(c3ccccc3)CC2)cc1	.	.	.	?	.	.
CO/N=C/c1ccc(N2CCN(C(=O)c3ccc(F)cc3)CC2)c([N+](=O)[O-])c1	?	?	14µM	.	.	.
SMILES	Pf growth 96h	Pf growth 48h	HCV inhibitor	Sm TGR inh	SARS PLP yeast	HCMV inh
O=C(/C=C/c1ccccc1)N(Cc1cccc(Cl)c1)C1CCS(=O)(=O)C1 (stereo not given)	4.1µM	6.6µM	.	.	.	.
N#Cc1ccc(NC(=O)N[C@H]2CC[C@@]34CCCN3C(=O)CCC[C@H]4C2Cc2ccccc2)cc1 (stereo not given in full)	/	/	/	/	/	.
COc1cc(-c2noc(C)c2/C=C/c2ccc(N)cc2)cc(OC)c1OC	?	?	?	.	.	-83
CC(O)CNc1nc2c(c(=O)n(C)c(=O)n2C)n1Cc1cccc(C(F)(F)F)c1 (stereo not given)	.	.	?	.	.	.
O=C(c1cccc(C(=O)N2CCN(c3ccccc3)CC2)c1)N1CCN(c2ccccc2)CC1	/	13µM	?	?	.	?
CCOC(=O)c1[nH]c2ccccc2c1NC(=O)c1cc(OCC)c(OCC)c(OCC)c1	/	/	/	.	/	.
CC1(C)CC(=O)c2c(O)cc(OCc3ccc(Br)cc3)cc2O1	.	/	.	.	.	-108.6
O=C(c1ccoc1)N1CCC2(CC1)Oc1ccc(Cl)cc1C(=O)C21CC(c2ccccc2)=NO1 (stereo not given)	?	15µM	11µM	.	.	.
O=C(NCC1CCCN1S(=O)(=O)c1cccs1)c1ccc(F)c(F)c1 (stereo not given)	.	.	?	.	.	?
COc1ccccc1-c1sc2ccccc2c1-c1ccc2c(c1)OCO2	5.2µM	4.7µM	?	.	.	.
COc1ccc(N2C(=O)CC(NCC#N)C2=O)cc1 (stereo not given)	.	.	.	14.1µM	.	.
Cc1ccc(NC(=O)CN2C(=O)C(=O)N(C3CCCC3)C2=O)c(Cl)c1	?	.	.	.	.	.
CC(C)(C)c1ccc(O)c(N=Cc2c(O)ccc3ccccc23)c1	?	?	?	.	.	-92.3
Cc1cccn2c(=O)c(/C=C(\C#N)S(=O)(=O)c3ccccc3)c(N3CCN(Cc4ccccc4)CC3)nc12	14.7µM	?	.	.	.	.
O=C(Nc1ccccn1)C(=O)Nc1ccccn1	.	.	.	.	.	.
CCOC(=O)C1(Cc2ccc(OC)cc2)CCN(C(=O)CC2CCC(=O)N2)CC1 (stereo not given)	?	.	.	.	.	.
CN1CCN(Cc2cn[nH]c2-c2ccc(F)cc2F)[C@@H](c2ccccc2)C1	2.6µM	.	.	.	.	.
Cc1ccc2[nH]c(=O)c(CN(CCCN3CCOCC3)C(=O)NC3CCCCC3)cc2c1	/	?	.	100µM	.	.
CCOC(=O)CSc1nc2ccc(NC(=O)COc3ccccc3C)cc2s1	/	/	/	.	/	.
CCOC(=O)/C(=C/c1c(C)n(C)c2ccc([N+](=O)[O-])cc12)C(C)=O	.	.	?	.	.	-85.4
Cn1c(-c2ccccc2)cccc1=O	.	.	.	.	.	.
COc1ccc(OCC(O)CN(C2CCCCC2)C2CCCCC2)cc1 (stereo not given)	5.86µM	?	.	.	.	.
COc1ccc(Cl)cc1NC(=O)CSc1nnc(Cc2cccn2C)n1-c1ccc(F)cc1	?	13µM	?	.	.	.
CC1CCc2nc3ncn(Cc4ccc(Cl)cc4)c(=O)c3cc2C1 (stereo not given)	/	/	/	.	/	.
COc1ccc(Br)cc1S(=O)(=O)N1CC(C)OC(C)C1 (stereo not given)	.	.	.	.	.	.
Cc1cc(NS(=O)(=O)c2ccc(NC(=S)NC(=O)c3cccc(S(=O)(=O)N(C)C)c3)cc2)no1	.	.	.	35µM	.	.
Cc1ccc(N2C(=O)NC(=O)/C(=C/c3ccc(OC(=O)c4cccs4)cc3)C2=O)cc1	?	.	.	35µM	.	.
Cc1nn(-c2ccccc2)c2sc(C(=O)NCCN3CCOCC3)cc12	3.7µM	?	2.2µM	.	.	.

Source: PubChem BioAssay
